{
  "source": "the supplement of paper PMC8728848",
  "test_in_all_cases": "glycan array binding signal (z-score within array); higher = stronger binding",
  "conditions_in_all_cases": "glycan notation: IUPAC condensed, linker removed",
  "key": {"[1]": {"biological_target": "Fuc(a1-2)Gal(b1-3)GlcNAc(b1-3)Gal(b1-4)Glc", "method_in_brief": "(§1)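 From the Consortium for Functional Glycomics database, 3228 arrays were curated, keeping only those whose protein sequence was available. Binding is given as a within-array Z-score averaged across arrays sharing a protein sequence and across linkers. Negative Z-scores can be read as non-binding.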"}, "[2]": {"biological_target": "Fuc(a1-2)Gal(b1-3)GlcNAc(b1-3)[Fuc(a1-2)Gal(b1-3)GlcNAc(b1-6)]GalNAc", "method_in_brief": "as §1"}, "[3]": {"biological_target": "Fuc(a1-2)Gal(b1-4)GlcNAc(b1-2)[Fuc(a1-2)Gal(b1-4)GlcNAc(b1-4)]Man(a1-3)[Fuc(a1-2)Gal(b1-4)GlcNAc(b1-2)Man(a1-6)]Man(b1-4)GlcNAc(b1-4)GlcNAc", "method_in_brief": "as §1"}, "Fuc(a1-2)Gal6S(b1-4)Glc": {"biological_target": "Fuc(a1-2)Gal6S(b1-4)Glc", "method_in_brief": "as §1"}, "[4]": {"biological_target": "Fuc(a1-2)[Gal(a1-3)]Gal(b1-3)GlcNAc(b1-6)GalNAc", "method_in_brief": "as §1"}, "[5]": {"biological_target": "Fuc(a1-2)[Gal(a1-4)]Gal(b1-4)GlcNAc", "method_in_brief": "as §1"}, "[6]": {"biological_target": "Fuc(a1-2)[GalNAc(a1-3)]Gal(b1-4)GlcNAc(b1-2)Man(a1-3)[Fuc(a1-2)[GalNAc(a1-3)]Gal(b1-4)GlcNAc(b1-2)Man(a1-6)]Man(b1-4)GlcNAc(b1-4)GlcNAc", "method_in_brief": "as §1"}, "[7]": {"biological_target": "Fuc(a1-3)[GalNAc(b1-4)]GlcNAc", "method_in_brief": "as §1"}, "Gal(a1-3)Gal(b1-3)GlcNAc": {"biological_target": "Gal(a1-3)Gal(b1-3)GlcNAc", "method_in_brief": "as §1"}, "[8]": {"biological_target": "Gal(a1-3)Gal(b1-3)GlcNAc(b1-2)Man", "method_in_brief": "as §1"}, "[9]": {"biological_target": "Gal(b1-3)GalNAc(b1-4)Gal(b1-4)Glc", "method_in_brief": "as §1"}, "[10]": {"biological_target": "Gal(b1-3)GlcNAc(a1-6)Gal(b1-4)GlcNAc", "method_in_brief": "as §1"}, "Gal(b1-3)GlcNAc(b1-2)Man": {"biological_target": "Gal(b1-3)GlcNAc(b1-2)Man", "method_in_brief": "as §1"}, "[11]": {"biological_target": "Gal(b1-3)GlcNAc(b1-2)Man(a1-3)[Gal(b1-3)GlcNAc(b1-2)Man(a1-6)]Man(b1-4)GlcNAc(b1-4)[Fuc(a1-6)]GlcNAc", "method_in_brief": "as §1"}, "[12]": {"biological_target": "Gal(b1-3)GlcNAc(b1-6)GalNAc", "method_in_brief": "as §1"}, "[13]": {"biological_target": "Gal(b1-3)[Fuc(a1-4)]GlcNAc(b1-3)Gal(b1-3)[Fuc(a1-4)]GlcNAc", "method_in_brief": "as §1"}, "[14]": {"biological_target": "Gal(b1-4)GlcNAc(b1-2)Man(a1-3)[GlcNAc(b1-2)Man(a1-6)]Man(b1-4)GlcNAc(b1-4)GlcNAc", "method_in_brief": "as §1"}, "[15]": {"biological_target": "Gal(b1-4)GlcNAc(b1-2)[Gal(b1-4)GlcNAc(b1-6)]Man(a1-6)[Gal(b1-4)GlcNAc(b1-2)Man(a1-3)]Man(b1-4)GlcNAc(b1-4)[Fuc(a1-6)]GlcNAc", "method_in_brief": "as §1"}, "[16]": {"biological_target": "Gal(b1-4)GlcNAc(b1-2)[Gal(b1-4)GlcNAc(b1-6)]Man(a1-6)[GlcNAc(b1-4)][Gal(b1-4)GlcNAc(b1-2)Man(a1-3)]Man(b1-4)GlcNAc(b1-4)GlcNAc", "method_in_brief": "as §1"}, "[17]": {"biological_target": "Gal(b1-4)GlcNAc(b1-3)Gal(b1-4)GlcNAc(b1-3)Gal(b1-4)GlcNAc(b1-3)Gal(b1-4)GlcNAc(b1-3)Gal(b1-4)GlcNAc(b1-3)Gal(b1-4)GlcNAc(b1-2)Man(a1-3)[Gal(b1-4)GlcNAc(b1-3)Gal(b1-4)GlcNAc(b1-3)Gal(b1-4)GlcNAc(b1-3)Gal(b1-4)GlcNAc(b1-3)Gal(b1-4)GlcNAc(b1-3)Gal(b1-4)GlcNAc(b1-2)Man(a1-6)]Man(b1-4)GlcNAc(b1-4)GlcNAc", "method_in_brief": "as §1"}, "[18]": {"biological_target": "Gal(b1-4)GlcNAc(b1-3)[Fuc(a1-3)GlcNAc(b1-6)]Gal(b1-4)Glc", "method_in_brief": "as §1"}, "Gal3S6S(b1-4)GlcNAc": {"biological_target": "Gal3S6S(b1-4)GlcNAc", "method_in_brief": "as §1"}, "Gal4S(b1-4)GlcNAc": {"biological_target": "Gal4S(b1-4)GlcNAc", "method_in_brief": "as §1"}, "Gal6S(b1-4)Glc6S": {"biological_target": "Gal6S(b1-4)Glc6S", "method_in_brief": "as §1"}, "Gal6S(b1-4)GlcNAc": {"biological_target": "Gal6S(b1-4)GlcNAc", "method_in_brief": "as §1"}, "Gal6S(b1-4)GlcNAc6S": {"biological_target": "Gal6S(b1-4)GlcNAc6S", "method_in_brief": "as §1"}, "[19]": {"biological_target": "GalNAc(b1-3)Gal(a1-4)Gal(b1-4)GlcNAc", "method_in_brief": "as §1"}, "[20]": {"biological_target": "GlcNAc(a1-4)Gal(b1-4)GalNAc", "method_in_brief": "as §1"}, "[21]": {"biological_target": "GlcNAc(b1-2)Man(a1-3)[GlcNAc(b1-2)Man(a1-6)]Man(b1-4)GlcNAc(b1-4)GlcNAc", "method_in_brief": "as §1"}, "[22]": {"biological_target": "GlcNAc(b1-2)[GlcNAc(b1-4)]Man(a1-3)[GlcNAc(b1-4)][GlcNAc(b1-2)Man(a1-6)]Man(b1-4)GlcNAc(b1-4)GlcNAc", "method_in_brief": "as §1"}},
  "note": "The sample as a whole holds a higher share of the strongest signals than the screen did.",
  "data": [
    {"binder": "GS7807P-bth-537-23-537 (Bacteroides thetaiotaomicron) (protein) NYENINSNPYEAPDLSADGYALGSAMNNLAGCVVSPDVNTAQFTDCLLGGPLGGYFADSNAGFTETISNFNPKDDWSRVFLKSDKIIPTLYSNLTQVKLVSQNTNDPVPYAIAQVIKVAAMHRVTDAFGPIPYSQIGANGEIATPYDSQEVTYNTFFDELNAAIATLNENSNEQLVPTADYIYKGDVKKWIRFANSLKLRLAIRIAYANPVKAQQMAEEAVNPANGGVIESNADNATWNYFETSQNPIYVATRYNQVQTSDHGGVPCLTGGDTHAAADIICYMNGYKDNRREKFFTKSEWAGQDYVGMRRGIVIPELKTTGHKYSGVNIAPTSPLYWMNAAEVAFLRAEGQAVFNFSMGGTAESFYNQGIRLSFEQWGADGVEDYLKDDVNKPTAYTDPAGTNTYQNALSNITIKWNDSADKEEKQERIIVQKWIANWQLGNEAWADFRRTGYPKLIPVKENKSGGVVDSEKGARRMPYPLDEFVSNKANVEYAIANYLHGADNMATDVWWASKK", "values": [
      {"measurement": "glycan array binding signal (z-score)", "setting": "[1]", "result": -0.288},
      {"measurement": "glycan array binding signal (z-score)", "setting": "[2]", "result": 5.33},
      {"measurement": "glycan array binding signal (z-score)", "setting": "[3]", "result": -0.271},
      {"measurement": "glycan array binding signal (z-score)", "setting": "Fuc(a1-2)Gal6S(b1-4)Glc", "result": 0.294},
      {"measurement": "glycan array binding signal (z-score)", "setting": "[4]", "result": 2.94},
      {"measurement": "glycan array binding signal (z-score)", "setting": "[5]", "result": -0.331},
      {"measurement": "glycan array binding signal (z-score)", "setting": "[6]", "result": 3.7},
      {"measurement": "glycan array binding signal (z-score)", "setting": "[7]", "result": 0.192},
      {"measurement": "glycan array binding signal (z-score)", "setting": "Gal(a1-3)Gal(b1-3)GlcNAc", "result": 0.94},
      {"measurement": "glycan array binding signal (z-score)", "setting": "[8]", "result": 1.1},
      {"measurement": "glycan array binding signal (z-score)", "setting": "[9]", "result": 0.496},
      {"measurement": "glycan array binding signal (z-score)", "setting": "[10]", "result": -0.173},
      {"measurement": "glycan array binding signal (z-score)", "setting": "Gal(b1-3)GlcNAc(b1-2)Man", "result": -0.221},
      {"measurement": "glycan array binding signal (z-score)", "setting": "[11]", "result": 2.17},
      {"measurement": "glycan array binding signal (z-score)", "setting": "[12]", "result": 1.42},
      {"measurement": "glycan array binding signal (z-score)", "setting": "[13]", "result": -0.304},
      {"measurement": "glycan array binding signal (z-score)", "setting": "[14]", "result": -0.348},
      {"measurement": "glycan array binding signal (z-score)", "setting": "[15]", "result": -0.271},
      {"measurement": "glycan array binding signal (z-score)", "setting": "[16]", "result": 2.06},
      {"measurement": "glycan array binding signal (z-score)", "setting": "[17]", "result": 2.28},
      {"measurement": "glycan array binding signal (z-score)", "setting": "[18]", "result": -0.071},
      {"measurement": "glycan array binding signal (z-score)", "setting": "Gal3S6S(b1-4)GlcNAc", "result": 0.325},
      {"measurement": "glycan array binding signal (z-score)", "setting": "Gal4S(b1-4)GlcNAc", "result": -0.373},
      {"measurement": "glycan array binding signal (z-score)", "setting": "Gal6S(b1-4)Glc6S", "result": 2.21},
      {"measurement": "glycan array binding signal (z-score)", "setting": "Gal6S(b1-4)GlcNAc", "result": 0.037},
      {"measurement": "glycan array binding signal (z-score)", "setting": "Gal6S(b1-4)GlcNAc6S", "result": 2.01},
      {"measurement": "glycan array binding signal (z-score)", "setting": "[19]", "result": 0.36},
      {"measurement": "glycan array binding signal (z-score)", "setting": "[20]", "result": -0.138},
      {"measurement": "glycan array binding signal (z-score)", "setting": "[21]", "result": -0.374},
      {"measurement": "glycan array binding signal (z-score)", "setting": "[22]", "result": -0.39}
    ]}
  ]
}
